The nature of test [1]: qHTS assay to identify small molecule agonists of the peroxisome proliferator-activated receptor delta (PPARd) signaling pathway - cell viability counter screen (AID 743211). Note: nearly all actives have a fitted effect of over 55% in size. Note: potency is the fitted concentration of half-maximal effect. In outline: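 PPARd-bla HEK293H cells (3000/well) were pre-incubated 5 h at 37 C, then exposed to compound for 17 h at 37 C. After 2 h with LiveBLAzer substrate, CellTiter-Glo was added to the same wells; luminescence read after 30 min at room temperature.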

The target of test [2] is Peroxisome proliferator-activated receptor delta (Homo sapiens) (UniProt Q03181). As to the kind of experiment: qHTS assay to identify small molecule agonists of the peroxisome proliferator-activated receptor delta (PPARd) signaling pathway (AID 743212; calls by dose curve). In outline:
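HEK293H UAS-bla reporter cells, human PPARd system; compounds delivered in DMSO after 5 h plating, then at 37 C. Beta-lactamase FRET read, 2 h RT substrate step.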

Test [3] is described as follows: qHTS assay to identify small molecule antagonists of the peroxisome proliferator-activated receptor delta (PPARd) signaling pathway - cell viability counter screen (AID 743213). Note: nearly all actives have a fitted effect of over 50% in size. Note: potency is the fitted concentration of half-maximal effect. In outline: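 Cytotoxicity counter screen: CellTiter-Glo luminescence read 30 min after addition, in the same wells as the reporter assay. There, PPARd UAS-bla HEK293H cells (3000/well) were treated 17 h at 37 C with compound and 300 nM L165041.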

The target of test [4] is Peroxisome proliferator-activated receptor delta (Homo sapiens) (UniProt Q03181). The experiment in a line: qHTS assay to identify small molecule antagonists of the peroxisome proliferator-activated receptor delta (PPARd) signaling pathway (AID 743215; active = well fitted inhibition curve with a large enough effect in the signal ratio in the repeat runs, not every such curve was filed as active; the % refers to the signal ratio;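 note: cells stimulated with agonist L165041 at 300 nM final during compound exposure; series mostly up to about 62 µM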). The method, boiled down: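 Antagonist-mode beta-lactamase reporter screen: HEK293H cells with UAS-bla under PPARd control, stimulated by 300 nM L165041 (final) alongside test compound for 17 h at 37 C, then FRET fluorescence after 2 h substrate incubation.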

Test [5] in a line: qHTS assay to identify small molecule agonists of the farnesoid-X-receptor (FXR) signaling pathway - cell viability counter screen (AID 743218). Note: nearly all actives have a fitted effect of over 45% in size. Note: potency is the fitted concentration of half-maximal effect. In outline:
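In GeneBLAzer FXR-UAS-bla HEK 293T cells, compounds act for 16 h at 37 C. Cell viability is then scored in the reporter wells by CellTiter-Glo, 30 min at RT, luminescence.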

A short description of test [6]: qHTS assay to identify small molecule antagonists of the farnesoid-X-receptor (FXR) signaling pathway - cell viability counter screen (AID 743221; active = well fitted cell-killing curve with a large enough effect in the repeat runs, not every such curve was filed as active; note: nearly all actives have a fitted effect of over 50% in size; note: potency is the fitted concentration of half-maximal effect). In outline:
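GeneBLAzer FXR-UAS-bla HEK 293T cells, compound plus chenodeoxycholic acid (50 uM final), 16 h at 37 C. CellTiter-Glo added to the same wells after the beta-lactamase read; luminescence read after 30 min at room temperature as viability.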

Test [7] addresses Vitamin D3 receptor (Homo sapiens) (UniProt P11473). As to the kind of experiment: qHTS assay to identify small molecule agonists of the vitamin D receptor (VDR) signaling pathway (AID 743222; calls by dose curve). The method, boiled down: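 Agonist activity measured in VDR-bla reporter cells. Exposure 16 h, 37C, 5% CO2; detection by B/G FRET substrate, 2 h RT.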
Test [8] in a line: qHTS assay to identify small molecule agonists of the vitamin D receptor (VDR) signaling pathway - cell viability counter screen (AID 743224). Note: nearly all actives have a fitted effect of over 50% in size. Note: potency is the fitted concentration of half-maximal effect. In outline:
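VDR-bla cell line, quantitative HTS format; 16 h compound incubation (37C, 5% CO2); ATP-based CellTiter-Glo luminescence measured in the reporter assay wells.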

Test [9] can be described thus: qHTS assay to identify small molecule antagonists of the vitamin D receptor (VDR) signaling pathway - cell viability counter screen (AID 743225). Note: nearly all actives have a fitted effect of over 50% in size. Note: potency is the fitted concentration of half-maximal effect. In outline:
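VDR-UAS-bla HEK 293T cells were plated and incubated 4 h at 37C, then dosed with compound plus 3 nM (final) 1-alpha,25-dihydroxyvitamin D3 for 16 h. After the 2 h beta-lactamase read, viability in the same wells was read as CellTiter-Glo luminescence after 30 min at room temperature.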

A short description of test [10]: qHTS assay to identify small molecule agonists of the NFkB signaling pathway - cell viability counter screen (AID 1159515; calls by dose curve; note: nearly all actives have a fitted effect of over 55% in size; note: potency is the fitted concentration of half-maximal effect). In outline: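 Viability in NFkB-bla ME-180 cells was measured by CellTiter-Glo luminescence, 30 min room temperature, in wells already treated 5 hr with compounds and read for reporter FRET.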
The nature of test [11]: qHTS assay to identify small molecule agonists of the endoplasmic reticulum stress response signaling pathway (AID 1159516; active = well fitted activation curve with a large enough effect in the signal ratio in the repeat runs, not every such curve was filed as active; the % refers to the signal ratio). In outline:
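ER stress element reporter (bla) in HeLa. 1,500 cells/well, overnight attachment; 5 hr compound; 2 hr RT substrate; dual-emission fluorescence.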

Test [12] can be described thus: qHTS assay to identify small molecule agonists of the endoplasmic reticulum stress response signaling pathway - cell viability counter screen (AID 1159517; calls by dose curve; note: nearly all actives have a fitted effect of over 50% in size; note: potency is the fitted concentration of half-maximal effect). In outline: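 Cells, HeLa ESRE-bla; density, 1,500/well; dosing, 5 hr at 37 C, 5% CO2; readout, CellTiter-Glo luminescence after 30 min RT.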
Test [13] is described as follows: qHTS assay to identify small molecule antagonists of the retinoid-related orphan receptor gamma (ROR-gamma) signaling pathway - cell viability counter screen (AID 1159520). Note: nearly all actives have a fitted effect of over 50% in size. Note: potency is the fitted concentration of half-maximal effect. The method, boiled down:
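Cytotoxicity was read from cellular ATP (CellTiter-Glo luminescence) after 16 hr at 37 C with 1 uM doxycycline induction. The inducer was added 2 hr after compound transfer to Tet-on ROR gamma CHO cells.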

The nature of test [14]: qHTS assay to identify small molecule agonists of the AP-1 signaling pathway - cell viability counter screen (AID 1159525; calls by dose curve; note: nearly all actives have a fitted effect of over 55% in size; note: potency is the fitted concentration of half-maximal effect). In outline: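 Luminescent ATP readout (Cell Titer Glo, 30 min RT), normalised to DMSO and tetra n-octyl ammonium bromide controls. Cells were ME-180 AP-1-bla in 0.5% dialyzed FBS Opti-MEM, with a 5 h, 37 °C compound exposure.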
Test [15] in a line: qHTS assay to identify small molecule agonists of the AP-1 signaling pathway (AID 1159526; calls by dose curve).
The target of test [16] is Retinoic acid receptor RXR-alpha (Homo sapiens) (UniProt P19793). The experiment in a line: qHTS assay to identify small molecule agonists of the RXR signaling pathway (AID 1159527; calls by dose curve; note: nearly all actives have a fitted effect of over 35% in size). In outline: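 GeneBLAzer RXR-alpha-UAS-bla HEK 293T cells in 2% charcoal-stripped FBS medium were exposed to compounds for 16 hr at 37 C in agonist mode. Beta-lactamase reporter read as 460/530 nm FRET ratio after 2 hr substrate loading.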

The target of test [17] is Vitamin D3 receptor (Homo sapiens) (UniProt P11473). The experiment in a line: qHTS assay to identify small molecule antagonists of the vitamin D receptor (VDR) signaling pathway (AID 743223; active = well fitted inhibition curve with a large enough effect in the signal ratio in the repeat runs, not every such curve was filed as active; the % refers to the signal ratio). The method, boiled down: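 VDR-bla cells were treated with compound plus 3 nM final 1alpha,25-dihydroxyvitamin D3 for 16 h at 37C. Beta-lactamase reporter read by B/G FRET substrate fluorescence after 2 h at room temperature. qHTS format.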

Test [18] has as its target Nuclear receptor ROR-gamma (Homo sapiens) (UniProt P51449). As to the kind of experiment: qHTS assay to identify small molecule antagonists of the retinoid-related orphan receptor gamma (ROR-gamma) signaling pathway (AID 1159521; note: nearly all actives have a fitted effect of over 50% in size; note: potency is the fitted concentration of half-maximal effect). In outline:
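Tet-on ROR-gamma CHO cells with ROR response element-luciferase reporter; compounds added 2 hr before 1 uM doxycycline induction, then 16 hr at 37 C. Antagonism scored as decreased ONE-Glo luminescence.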

Test [19] deals with Bile acid receptor (Homo sapiens) (UniProt Q96RI1). The experiment in a line: qHTS assay to identify small molecule antagonists of the farnesoid-X-receptor (FXR) signaling pathway (AID 743217; active = well fitted inhibition curve with a large enough effect in the signal ratio in the repeat runs, not every such curve was filed as active; the % refers to the signal ratio). In outline: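 Beta-lactamase reporter under UAS control in HEK 293T cells; compound exposure 16 h at 37 °C in the presence of chenodeoxycholic acid (50 uM final); signal from B/G FRET substrate after 2 h at room temperature.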

Test [20] has the same target. As to the kind of experiment: qHTS assay to identify small molecule agonists of the farnesoid-X-receptor (FXR) signaling pathway (AID 743220; active = well fitted activation curve with a large enough effect in the signal ratio in the repeat runs, not every such curve was filed as active; the % refers to the signal ratio). In outline:
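Beta-lactamase reporter under UAS control in GeneBLAzer FXR HEK 293T cells (5000/well) measured with LiveBLAzer FRET substrate after 2 h at room temperature. Compound exposure lasted 16 h at 37C.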

Several values for one entry are separate records, joined by “and”; a condition that tells them apart may be missing. Equal entries are not always repeated. Results filed as inconclusive are left out. A structure can be active in one record and inactive in another. Activity calls are given as the source filed them. Unless noted, calls come from the whole dose curve; as a rule, active = well fitted curve in the direction sought with a large enough effect in the repeat runs; inconclusive = weak or mixed curves; inactive = no such curve, though single readings can be large; an effect the other way counts as inactive or inconclusive.

Peroxisome proliferator-activated receptor delta (Homo sapiens), sequence (Q03181 whole entry, looked up): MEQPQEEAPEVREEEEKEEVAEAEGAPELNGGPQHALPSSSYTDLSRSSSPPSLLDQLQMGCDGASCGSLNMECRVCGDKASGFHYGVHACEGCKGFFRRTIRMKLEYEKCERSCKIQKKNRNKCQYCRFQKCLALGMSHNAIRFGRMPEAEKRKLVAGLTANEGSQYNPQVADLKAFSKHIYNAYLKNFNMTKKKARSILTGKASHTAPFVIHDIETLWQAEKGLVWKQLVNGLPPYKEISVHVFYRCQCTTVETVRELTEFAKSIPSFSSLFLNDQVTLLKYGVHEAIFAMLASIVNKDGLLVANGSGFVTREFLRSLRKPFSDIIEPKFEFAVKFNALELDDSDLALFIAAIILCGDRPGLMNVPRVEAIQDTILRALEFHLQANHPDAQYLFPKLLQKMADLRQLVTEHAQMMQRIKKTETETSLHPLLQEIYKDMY
Vitamin D3 receptor (Homo sapiens), sequence (P11473 whole entry, looked up): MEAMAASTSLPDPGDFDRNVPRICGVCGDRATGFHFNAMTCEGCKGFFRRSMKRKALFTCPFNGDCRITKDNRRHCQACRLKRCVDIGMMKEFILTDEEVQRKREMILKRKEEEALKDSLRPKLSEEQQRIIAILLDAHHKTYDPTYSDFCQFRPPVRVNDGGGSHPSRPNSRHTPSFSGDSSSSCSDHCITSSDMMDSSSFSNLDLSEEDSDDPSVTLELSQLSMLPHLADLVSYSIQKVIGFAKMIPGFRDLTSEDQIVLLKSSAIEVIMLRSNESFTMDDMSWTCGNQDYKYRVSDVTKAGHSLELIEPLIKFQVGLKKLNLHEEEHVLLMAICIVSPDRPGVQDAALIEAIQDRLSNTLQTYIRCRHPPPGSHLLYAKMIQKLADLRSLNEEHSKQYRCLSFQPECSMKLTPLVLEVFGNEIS
Retinoic acid receptor RXR-alpha (Homo sapiens), sequence (P19793 whole entry, looked up): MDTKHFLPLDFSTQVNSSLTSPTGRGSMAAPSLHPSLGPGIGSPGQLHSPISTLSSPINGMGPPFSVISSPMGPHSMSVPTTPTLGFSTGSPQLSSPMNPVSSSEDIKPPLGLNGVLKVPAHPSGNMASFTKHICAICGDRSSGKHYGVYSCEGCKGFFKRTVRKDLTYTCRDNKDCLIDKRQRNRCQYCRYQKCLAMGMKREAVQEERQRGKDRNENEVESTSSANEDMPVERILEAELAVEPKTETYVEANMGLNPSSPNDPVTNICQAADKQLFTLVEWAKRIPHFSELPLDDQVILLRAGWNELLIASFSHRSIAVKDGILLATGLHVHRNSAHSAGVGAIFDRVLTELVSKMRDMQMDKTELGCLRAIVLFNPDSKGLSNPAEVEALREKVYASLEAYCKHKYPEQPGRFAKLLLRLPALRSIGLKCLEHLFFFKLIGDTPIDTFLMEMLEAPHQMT
Bile acid receptor (Homo sapiens), sequence (Q96RI1 whole entry, looked up): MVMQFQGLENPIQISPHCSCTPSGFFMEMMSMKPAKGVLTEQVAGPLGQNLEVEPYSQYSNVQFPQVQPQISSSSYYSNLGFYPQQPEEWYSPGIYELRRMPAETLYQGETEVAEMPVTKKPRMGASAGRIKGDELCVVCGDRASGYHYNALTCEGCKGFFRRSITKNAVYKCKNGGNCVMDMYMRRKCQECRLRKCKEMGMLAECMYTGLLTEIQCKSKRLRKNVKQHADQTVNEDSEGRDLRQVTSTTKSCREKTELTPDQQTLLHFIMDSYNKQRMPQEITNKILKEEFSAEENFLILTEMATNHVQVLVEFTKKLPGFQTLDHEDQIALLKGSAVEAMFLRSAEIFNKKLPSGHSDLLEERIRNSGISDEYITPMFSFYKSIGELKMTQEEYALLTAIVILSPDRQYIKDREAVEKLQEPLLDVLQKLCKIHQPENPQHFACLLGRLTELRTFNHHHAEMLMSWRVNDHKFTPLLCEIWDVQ

`CCOP(=S)(OCC)SCSC(C)(C)C`: the Potency result in test [1], in test [2], in test [3], in test [4], in [5] and in test [6] was “inactive” each time. Moreover, the Potency entry in test [8], in test [9], in test [10], in test [11], in test [12] and in [13] was “inactive” throughout. For the same compound, the Potency result in test [14] and in [16] was “inactive” each time. Besides, the result in test [7] and in test [15] was inactive.
For `[CH3][Sn]([Cl])([Cl])[Cl]`, the Potency result in [2], in test [3], in [5], in test [6], in test [17] and in test [8] was “inactive” throughout. Moreover, the Potency entry in test [9], in [10], in test [11], in test [13], in test [18] and in test [14] was “inactive” throughout. Moreover, the Potency result in test [16] is “inactive”. In addition, the result in test [7] and in test [15] was inactive.
On to `COc1ccc(C=O)cc1OC`, for which the Potency result in test [1], in test [3], in [6], in test [8], in test [9] and in [10] was “inactive” each time. For the same compound, the Potency result in test [11], in test [12], in test [13], in [18] and in [14] was “inactive” throughout. Moreover, the call in test [15] was inactive.
With `Cc1ccc(N=CN(C)C=Nc2ccc(C)cc2C)c(C)c1`, the Potency in test [3] is 24.5 µM (active); in test [8], 39.1 µM (active) and 38.9 µM (active); in test [10] it was 54.9 µM (active) and inactive; in [18], 48.8 µM (active) and 54.4 µM (active) and inactive; in [14] it was 54.9 µM (active) and inactive. Moreover, the Potency result in [6], in test [9], in test [11], in test [12] and in test [13] was “inactive” in each case. In addition, the compound was called inactive in [7] and in test [15].
Regarding `CCC(=O)Nc1ccc(Cl)c(Cl)c1`, the Potency result in test [1], in [3], in [5], in test [6], in [8] and in test [9] was “inactive” throughout. Moreover, the Potency result in test [10], in [11], in test [12], in [13], in test [14] and in test [16] was “inactive” each time. The call in test [7] and in [15] was inactive.
Consider `CCN(CC)C(=O)C(C)Oc1cccc2ccccc12` (stereo unspecified), for which the Potency result in [2], in [3], in test [4], in [19], in test [5] and in [20] was “inactive” throughout. The Potency entry in test [6], in test [8], in test [9], in [10], in test [11] and in test [12] was “inactive” in each case. In addition, the Potency entry in test [13], in test [18] and in [14] was “inactive” throughout. Also, the compound was classed as inactive in test [15].
For `C=CC(=O)OCC(CC)(COC(=O)C=C)COC(=O)C=C`, the Potency was 11 µM (active) in test [1]; 13.8 µM (active) in [3]; “inactive and 13.8 µM (active)” in [5]; “inactive and 43.6 µM (active)” in test [6]; 20 µM (active) and 11 µM (active) in test [8]; 20 µM (active) and 17.4 µM (active) in test [9]. Further, the Potency result was “inactive and 24.5 µM (active)” in test [12]; 3.15 µM (active) and 6.86 µM (active) in test [18]. The Potency result in test [19], in [10], in [11] and in test [14] was “inactive” each time. In addition, the compound was classed as inactive in test [7].
Turning to `CCCCCCCC[N+](C)(CCCCCCCC)CCCCCCCC`, the Potency in test [1] was 4.36 µM (active) and 2.46 µM (active) and 5.49 µM (active); in test [3], 3.88 µM (active) and 2.46 µM (active) and 5.49 µM (active); in [5] it was 7.75 µM (active) and 2.19 µM (active) and 7.76 µM (active); in [6], 13.8 µM (active) and 7.77 µM (active) and 21.9 µM (active); in [8], 6.15 µM (active) and 3.09 µM (active) and 5.49 µM (active); in test [9] it was 5.48 µM (active) and 6.93 µM (active) and 6.16 µM (active). For the same compound, the Potency in [10] was 17.3 µM (active) and 24.5 µM (active); in test [12], “inactive and 13.8 µM (active) and 21.9 µM (active)”; in [13], 24.3 µM (active) and 21.7 µM (active) and 10.9 µM (active); in [18] it was 4.32 µM (active) and 2.17 µM (active) and 6.11 µM (active); in test [14] it was 17.3 µM (active) and 13.8 µM (active) and 19.5 µM (active). Besides, the Potency result in [11] is “inactive”.
Regarding `CC(C)=CC1C(C(=O)OCN2C(=O)C3=C(CCCC3)C2=O)C1(C)C` (stereo unspecified), the Potency result in test [1], in test [3], in test [5], in [6], in test [9] and in [10] was “inactive” each time. For the same compound, the Potency entry in test [11], in [12], in test [13] and in [14] was “inactive” throughout. The compound was classed as inactive in test [7].
